± gives the standard deviation of the averaged measurements. In all, about 25,000 sequences were measured (“ln(normalized median fluorescence intensity)”: median about 7.9, highest 2% from about 11 on). Only a selection was taken, and the highest values are over-represented in it overall.
These sequences were tested on PfAP2-I AP2 domain 3 (GST-tagged) (assay: gcPBM binding intensity (ln(normalized median fluorescence intensity)); higher = stronger DNA binding).
How it was run: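 Binding intensity is the highest Masliner-normalised natural-log median intensity over replicate spots in either probe orientation. To obtain it, GST-tagged P. falciparum DNA-binding domains made in E. coli were incubated for 1 h on an Agilent 4 × 180k array of primer-extended double-stranded 36-bp intergenic genomic probes plus negative controls. Detection used Alexa488 anti-GST antibody with scanning at 488 nm.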
“ACTAACATATATTCAACACACATATACCTTCAACCC [CACACA_site3011]” was tested, and the “gcPBM binding intensity (ln)” value was 7.94 ± 0.72.
In the case of “ATTTTTTTTTTTTTTTTTTTTGCACCATAAAATAAT [CACACA_negctrl_site1324]”, the “gcPBM binding intensity (ln)” value is reported as 11.2 ± 0.56.
“TTTTTTTTTTTTTTTTTTTTTTTTGGGTCCCATACA [CACACA_negctrl_site913]” was tested, and the “gcPBM binding intensity (ln)” value was 8.1 ± 0.63.
In the case of “AATAATACATCCTTAGTGCAGAAATAAAAATTAAGC [GTGCAC_site9955]”, the “gcPBM binding intensity (ln)” value is reported as 9.76 ± 0.24.
“TTATAATACCTACAAAGTACAAACTTAAATATGAAC [XGTACX_site5684]” was tested, and the “gcPBM binding intensity (ln)” value was 7.68 ± 0.39.
“TTACTTAATAGACACACACACAAAAAAAAAAAAAAA [CACACA_site6572]” was tested, and the “gcPBM binding intensity (ln)” value was 8.12 ± 0.49.
With “AATTAATAAGAAAGGTGTACAGAAAAAAAAAAATAT [XGTACX_site2106]” the “gcPBM binding intensity (ln)” value was 8.46 ± 0.43.
For “AAAATTAGATTATGCACACACACTTAAAAATAATAA [CACACA_site1975]”, the “gcPBM binding intensity (ln)” value was 9.97 ± 0.46.
For “AAAAAAAATAAAATGAATAAATAAGAATTACATATT [CACACA_negctrl_site863]”, the “gcPBM binding intensity (ln)” value was 7.39 ± 0.65.
In the case of “TATATATATATGTGCACACATAAAGATATTATTTTT [CACACA_site3733]”, the “gcPBM binding intensity (ln)” value is reported as 10.2 ± 0.042.
With “AAAATTTAATATAATGCACACATAAAACAAAAACAA [CACACA_site8071]” the “gcPBM binding intensity (ln)” value was 10.9 ± 0.64.
“ATACATTCAAAATATACACACATATATCTATAATAT [CACACA_site6576]” was tested, and the “gcPBM binding intensity (ln)” value was 7.69 ± 0.65.
“ACACATATGACAAATAGTACATAAATATATAAATAT [XGTACX_site7141]” was tested, and the “gcPBM binding intensity (ln)” value was 7.79 ± 0.28.
For “ATTTAAATACAAAATTGTACTTTTCTATATTTAACA [XGTACX_site6146]”, the “gcPBM binding intensity (ln)” value was 7.79 ± 0.41.
For “ATATTTTATTTAATTACACACAATATTGCAATTTGT [CACACA_site669]”, the “gcPBM binding intensity (ln)” value was 8.35 ± 0.53.
For “TTATTTTTTTTTAGAGCACACATTTTTAATAAGGTA [CACACA_site2133]”, the “gcPBM binding intensity (ln)” value was 9.54 ± 0.2.
For “TATAAATACTAAAAAAGTACAAAATTTCATAAAAAA [XGTACX_site2709]”, the “gcPBM binding intensity (ln)” value was 7.82 ± 0.59.
For “GAAAAAAAAATATCTTGTACTTACATAACTATTGGT [XGTACX_site5326]”, the “gcPBM binding intensity (ln)” value was 7.61 ± 0.5.
For “TTTTTTTTTTTTAATGCACACAATATATAATATGTA [CACACA_site3694]”, the “gcPBM binding intensity (ln)” value was 11.2 ± 0.4.
“AAAAAAAAAAAATTATGTACATATTATATATAATGG [XGTACX_site2885]” was tested, and the “gcPBM binding intensity (ln)” value was 7.77 ± 0.45.
“TGTACACCCAGAAATGCACACACATATATATATATA [CACACA_site8716]” was tested, and the “gcPBM binding intensity (ln)” value was 9.54 ± 0.18.
With “ATCAAATTTGGACATGCATGTGTGTGTAAAACCATG [TGCATGCA_site309]” the “gcPBM binding intensity (ln)” value was 8.52 ± 0.41.
In the case of “AAAAAAATAAGGTGCACACAAAAAAAAAAAAAAAAA [CACACA_site812]”, the “gcPBM binding intensity (ln)” value is reported as 10.9 ± 0.71.
“ATTTATAAAATTAATGCACACATCAGCATTTATAAA [CACACA_site1025]” was tested, and the “gcPBM binding intensity (ln)” value was 11.3 ± 0.79.
In the case of “AAAGAAAACGGACTTTGTACTTAAATATAATATAAA [XGTACX_site8585]”, the “gcPBM binding intensity (ln)” value is reported as 7.69 ± 0.34.
For “TTAGCAACTATTACTACACACATTTTTATATAACTT [CACACA_site6762]”, the “gcPBM binding intensity (ln)” value was 7.84 ± 0.59.
“ATTATGTATACATAAACACACATATATATAAAAAAA [CACACA_site262]” was tested, and the “gcPBM binding intensity (ln)” value was 7.92 ± 0.64.
For “AATGAGAATTTTATTACACACTTTAATATATTTTCA [CACACA_site784]”, the “gcPBM binding intensity (ln)” value was 7.7 ± 0.53.
“ATCAAAATGTTAAAGATACACACCTAACAAACACAA [CACACA_site955]” was tested, and the “gcPBM binding intensity (ln)” value was 7.96 ± 0.19.
With TTATAAAAGACAAAAGTGCATATATACATATGTATA the “gcPBM binding intensity (ln)” value was 9.49 ± 0.21.
In the case of TACCCTTGCATGTAGGTGCAATTTTTTTTTTTTTTT, the “gcPBM binding intensity (ln)” value is reported as 10.6 ± 0.35.
In the case of “AATTTAATATAATGCACACATAAAACAAAAACAAAA [CACACA_site529]”, the “gcPBM binding intensity (ln)” value is reported as 10.8 ± 0.72.
With “TCTAATAAAATAAATACATGCATACATACATACATA [TGCATGCA_site895]” the “gcPBM binding intensity (ln)” value was 7.76 ± 0.63.
In the case of ATTTTTTTCTTAGGAGTGCACTTATATTTATTTTAT, the “gcPBM binding intensity (ln)” value is reported as 10.8 ± 0.49.
With “ATGTAGAAGTAATGCACACATATGTATATATATATA [CACACA_site2494]” the “gcPBM binding intensity (ln)” value was 10.9 ± 0.63.
GTATATCATTTTGGGGTGCTTAAAAATAATGAATAC was tested, and the “gcPBM binding intensity (ln)” value was 10.4 ± 0.46.
For “AGAAACCTTGTTAGTTAGCATATATATATATATATA [CACACA_negctrl_site372]”, the “gcPBM binding intensity (ln)” value was 9.46 ± 0.46.
“ATATGTGTGTGTATTTGTACCCAATTTTTATATATA [XGTACX_site4948]” was tested, and the “gcPBM binding intensity (ln)” value was 8.29 ± 0.43.
“ATTTGATAGACACATGCACACATGCAATACTTTATT [CACACA_site5633]” was tested, and the “gcPBM binding intensity (ln)” value was 8.81 ± 0.77.
With “CATATTTGCACTTTCACACATAAATATATAACTATA [CACACA_site6016]” the “gcPBM binding intensity (ln)” value was 11 ± 0.89.
With “AAATTATTATCGTTAATATGTATATATGTGCCAAGT [TGCATGCA_negctrl_site557]” the “gcPBM binding intensity (ln)” value was 8.06 ± 0.44.
In the case of “TATGTGCACCCATATACACACACAAATACAATGATA [CACACA_site8295]”, the “gcPBM binding intensity (ln)” value is reported as 11.3 ± 0.85.
For “TATTAAAAGTAAAAAACACACATGGATATATACATA [CACACA_site3959]”, the “gcPBM binding intensity (ln)” value was 7.67 ± 0.64.
“ACTACAAGGCAATACAGTACATATAAATGTCATAAT [XGTACX_site8468]” was tested, and the “gcPBM binding intensity (ln)” value was 7.85 ± 0.45.
In the case of ATTATATTTATGTTGGTGCATTATACATGAAATTTA, the “gcPBM binding intensity (ln)” value is reported as 11.5 ± 0.43.
For “TACACACCTAACTATGCATGCATCAATATAGTGGAT [TGCATGCA_site443]”, the “gcPBM binding intensity (ln)” value was 7.76 ± 0.75.
